Data: PMC12864922, “TDP-43 directly inhibits mRNA accumulation in neurites through modulation of mRNA stability”
Over roughly 9,900 sequences, “r (bound/input frequency ratio)” has its median near 0.7; the highest 2% begin near 6.5. Shown is part of a subset that was picked to be rich in the highest values.

B1: ENSMUSG00000042529.392|Kcnj12|56:60;127:179;184:189;193:197;209:219;242:247 (ssRNA)
RNA: GGGAGUUCUACAGUCCGACGAUCGCUUCGAUAUCCGCAUGCUAGAUCAGUCCGACUUGAGUCCCUGCCCUGCCCUGGUUAUGCAGGCUGUACGACGCACACACCAUCAGUCUGAGGAGUCUGGUGGUAAGUAAGCCUCUGCAGCAGACCCUGUCGGAGGCCAUGGGGGCCACACACACACACACACACACACACACACACACACACACACACACACACACACAACAACACACAGGCACACGAGGUCCCAGGCACACACAUACUGAAUGUCAGUGGCUUGGGUGCACACACGAGAGAGAGAGAGCUCUUGCGGUCGCACUAGUGUGGAAUUCUCGGGUGUCAAGG
B2: ENSMUSG00000042529.389|Kcnj12 (ssRNA)
RNA: GGGAGUUCUACAGUCCGACGAUCGCUUCGAUAUCCGCAUGCUAGAUGCUGGCCACAGACAUGAUCAGUCCGACUUGAGUCCCUGCCCUGCCCUGGUUAUGCAGGCUGUACGACGCAGUGUGCAUCAGUCUGAGGAGUCUGGUGGUAAGUAAGCCUCUGCAGCAGACCCUGUCGGAGGCCAUGGGGGCGUGUGUGUGUGUGUGUGUGUGUGUGUGUGUGUGUGUGUGUGUGUGUGUGUGUGAACAUGUGUGAGGGUGUGGAGGUCCCAGGGUGUGUGUAUGUGAAUGUCAGUGGCUUGGGUGCUCUCUUGCGGUCGCACUAGUGUGGAAUUCUCGGGUGUCAAGG
B3: ENSMUSG00000042529.395|Kcnj12 (ssRNA)
RNA: GGGAGUUCUACAGUCCGACGAUCGCUUCGAUAUCCGCAUGCUACCCUGCCCUGCCCUGGUUAUGCAGGCUGUACGACGCAGUGUGCAUCAGUCUGAGGAGUCUGGUGGUAAGUAAGCCUCUGCAGCAGACCCUGUCGGAGGCCAUGGGGGCGUGUGUGUGUGUGUGUGUGUGUGUGUGUGUGUGUGUGUGUGUGUGUGUGUGUGAACAUGUGUGAGGGUGUGGAGGUCCCAGGGUGUGUGUAUGUGAAUGUCAGUGGCUUGGGUGCUGUGUGGAGAGAGAGAGAGAGAGAGAGAGAGAGAGAGCUCUUGCGGUCGCACUAGUGUGGAAUUCUCGGGUGUCAAGG
B4: ENSMUSG00000042529.396|Kcnj12 (ssRNA)
RNA: GGGAGUUCUACAGUCCGACGAUCGCUUCGAUAUCCGCAUGCUACCUGCCCUGGUUAUGCAGGCUGUACGACGCAGUGUGCAUCAGUCUGAGGAGUCUGGUGGUAAGUAAGCCUCUGCAGCAGACCCUGUCGGAGGCCAUGGGGGCGUGUGUGUGUGUGUGUGUGUGUGUGUGUGUGUGUGUGUGUGUGUGUGUGUGUGAACAUGUGUGAGGGUGUGGAGGUCCCAGGGUGUGUGUAUGUGAAUGUCAGUGGCUUGGGUGCUGUGUGGAGAGAGAGAGAGAGAGAGAGAGAGAGAGAGAGAGAGCUCUUGCGGUCGCACUAGUGUGGAAUUCUCGGGUGUCAAGG
B5: ENSMUSG00000042529.414|Kcnj12 (ssRNA)
RNA: GGGAGUUCUACAGUCCGACGAUCGCUUCGAUAUCCGCAUGCUAGUGUGUGUGUGUGUGUGUGUGUGUGUGUGUGUGUGUGUGUGUGUGUGAACAUGUGUGAGGGUGUGGAGGUCCCAGGGUGUGUGUAUGUGAAUGUCAGUGGCUUGGGUGCUGUGUGGAGAGAGAGAGAGAGAGAGAGAGAGAGAGAGAGAGAGAGAGAGAGAGAGAGCUGCACAGGAUGAAGCAGCUGCCCUGAGCCCAUCUGGUGCUGUGCACCUGGUCCUUGUCCAGCCGAGGGCCUGGGGGCAGAAGAACACACCAUACUCUUGCGGUCGCACUAGUGUGGAAUUCUCGGGUGUCAAGG
B6: ENSMUSG00000042529.394|Kcnj12 (ssRNA)
RNA: GGGAGUUCUACAGUCCGACGAUCGCUUCGAUAUCCGCAUGCUAUUGAGUCCCUGCCCUGCCCUGGUUAUGCAGGCUGUACGACGCAGUGUGCAUCAGUCUGAGGAGUCUGGUGGUAAGUAAGCCUCUGCAGCAGACCCUGUCGGAGGCCAUGGGGGCGUGUGUGUGUGUGUGUGUGUGUGUGUGUGUGUGUGUGUGUGUGUGUGUGUGUGAACAUGUGUGAGGGUGUGGAGGUCCCAGGGUGUGUGUAUGUGAAUGUCAGUGGCUUGGGUGCUGUGUGGAGAGAGAGAGAGAGAGAGAGAGAGCUCUUGCGGUCGCACUAGUGUGGAAUUCUCGGGUGUCAAGG
B7: ENSMUSG00000043670.183|Diras1 (ssRNA)
RNA: GGGAGUUCUACAGUCCGACGAUCGCUUCGAUAUCCGCAUGCUAGACAGAAUCUGAGCCUCUUUGCUGGUCAUGUGUACUCUGGAGACUGUCCCCCAUGUCUGCCCUGAGUUACGGAGCCCCUGUGGUAUCUGCGAGACUGUCCAGGAGACUUGAGUGGCUCCUGGGCCUGUGUCCCACCCAGAUGAGGGUGACUUAGAAUUCUGUGUUUAUGUGCCUGUGUGUGUGGAUGGGUGUGUGUCUGUCUUGGGAUGGGGUGUUCUUGCACCACUUUGUGUUCUUAGUGAGACCACAGUGUAAGUGGCCUCUUGCGGUCGCACUAGUGUGGAAUUCUCGGGUGUCAAGG
B8: ENSMUSG00000042529.413|Kcnj12 (ssRNA)
RNA: GGGAGUUCUACAGUCCGACGAUCGCUUCGAUAUCCGCAUGCUAGUGUGUGUGUGUGUGUGUGUGUGUGUGUGUGUGUGUGUGUGUGUGUGUGUGUGAACAUGUGUGAGGGUGUGGAGGUCCCAGGGUGUGUGUAUGUGAAUGUCAGUGGCUUGGGUGCUGUGUGGAGAGAGAGAGAGAGAGAGAGAGAGAGAGAGAGAGAGAGAGAGAGAGAGAGCUGCACAGGAUGAAGCAGCUGCCCUGAGCCCAUCUGGUGCUGUGCACCUGGUCCUUGUCCAGCCGAGGGCCUGGGGGCAGAAGAACACCUCUUGCGGUCGCACUAGUGUGGAAUUCUCGGGUGUCAAGG
B9: ENSMUSG00000042529.390|Kcnj12 (ssRNA)
RNA: GGGAGUUCUACAGUCCGACGAUCGCUUCGAUAUCCGCAUGCUAGGCCACAGACAUGAUCAGUCCGACUUGAGUCCCUGCCCUGCCCUGGUUAUGCAGGCUGUACGACGCAGUGUGCAUCAGUCUGAGGAGUCUGGUGGUAAGUAAGCCUCUGCAGCAGACCCUGUCGGAGGCCAUGGGGGCGUGUGUGUGUGUGUGUGUGUGUGUGUGUGUGUGUGUGUGUGUGUGUGUGUGUGAACAUGUGUGAGGGUGUGGAGGUCCCAGGGUGUGUGUAUGUGAAUGUCAGUGGCUUGGGUGCUGUGUGGCUCUUGCGGUCGCACUAGUGUGGAAUUCUCGGGUGUCAAGG

Target: TDP-43 (Homo sapiens, UniProt Q13148 1-414)
Experiment: RNA Bind-n-Seq with designed 260-mer pool; 25 mM Tris-HCl, 150 mM KCl, 3 mM MgCl2, BSA (printed 500 mg/mL), 20 units/mL SUPERase IN; pH not stated; 500 nM RNA pool, 1 h, 4 C; TDP-43 5, 50, 500 nM; high values mean tight binding
Settings: protein: recombinant; tags: SBP (GST cleaved off with PreScission; pGEX-GST-SBP)
Procedure, shortened: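 Binding (R) is the ratio of each oligo's mapped-read-normalized abundance in the bound fraction to its abundance in the input. To obtain it, SBP-tagged recombinant TDP-43 (5, 50 or 500 nM) on streptavidin beads was incubated with 500 nM of an in vitro-transcribed 260-nt 3′ UTR oligo pool for 1 h at 4 °C in 25 mM Tris-HCl, 150 mM KCl, 3 mM MgCl2, BSA and SUPERase IN. The RNA retained after washing was released with biotin, then reverse transcribed, amplified by PCR and sequenced.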

TDP-43, sequence (Q13148 whole entry): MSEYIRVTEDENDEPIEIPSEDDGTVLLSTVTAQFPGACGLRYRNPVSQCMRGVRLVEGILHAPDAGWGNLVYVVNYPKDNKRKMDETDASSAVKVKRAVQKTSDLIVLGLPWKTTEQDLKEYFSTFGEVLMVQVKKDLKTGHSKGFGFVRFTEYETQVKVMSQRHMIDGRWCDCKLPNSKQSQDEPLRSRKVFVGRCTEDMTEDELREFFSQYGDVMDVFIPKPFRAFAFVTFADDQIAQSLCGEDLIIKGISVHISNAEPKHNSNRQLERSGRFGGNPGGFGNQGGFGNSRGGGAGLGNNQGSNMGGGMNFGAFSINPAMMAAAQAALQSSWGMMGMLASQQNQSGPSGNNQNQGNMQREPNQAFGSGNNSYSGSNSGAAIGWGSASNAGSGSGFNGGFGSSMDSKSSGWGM

Row | Binder | binding signal
1 | B1 | 2.98 R (bound/input frequency ratio)
2 | B2 | 7.39 R (bound/input frequency ratio)
3 | B3 | 5.73 R (bound/input frequency ratio)
4 | B4 | 7.9 R (bound/input frequency ratio)
5 | B5 | 5.01 R (bound/input frequency ratio)
6 | B6 | 5.55 R (bound/input frequency ratio)
7 | B7 | 5.8 R (bound/input frequency ratio)
8 | B8 | 4.88 R (bound/input frequency ratio)
9 | B9 | 8.92 R (bound/input frequency ratio)
